In PubChem BioAssay (NCATS):
Where “and” joins values, the source holds several entries; their conditions need not be identical. Identical values can stand only once. Inconclusive results are not listed. The source holds several records for some structures; these can differ, active in one and inactive in another. A number with no mark means an inactive call. Calls of active or inactive are those of the source. Calls come from the whole dose curve; as a rule, active = well fitted curve in the direction sought with a large enough effect; inconclusive = small, poorly fitted or top-dose-only effect, or another doubt; inactive = no such curve, though single readings can be large; an effect the other way counts as inactive or inconclusive.

Key:
[1] = Viability qHTS for spleen associated tyrosine kinase inhibitor (SYKi) drug resistant MV4-11 cells (AID 1963824); note: nearly all actives have a fitted effect of over 35% in size
Procedure, shortened: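 SYK-inhibitor-resistant MV4-11 AML cells were seeded at 500 per well onto compound and cultured 72 hours (37 °C, 5% CO2). CellTiter-Glo was then added, and after 10 min at room temperature, luminescence gave viability.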

[2] = Cellular viability qHTS for adrenocortical cancer (ACC) cell line SW-13 (AID 1963989); settings: SW-13 ACC cells viability, CellTiter-Glo, 48 h; activity (max response): stronger effect = lower value; note: nearly all actives have a fitted effect of over 65% in size;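 for activity (max response): cells grown in serum-free medium with ITS supplement; % is set by controls: 0 for no effect and ±100 for the full control effect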
Procedure, shortened: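 Here, serum-free SW-13 cultures were dosed up to 46 uM. Following 48 h, ATP-dependent luminescence (CellTiter-Glo) reported viable cells, and logistic modeling produced IC50 values.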

[3] = Cellular viability qHTS for adrenocortical cancer (ACC) cell line NCI-H295R (AID 1963990); note: nearly all actives have a fitted effect of over 60% in size
Procedure, shortened: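 Viability of NCI-H295R after 48 h of treatment (final up to 46 uM) measured through cellular ATP luminescence.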
Potency is the fitted concentration of half-maximal effect.

Structure (SMILES) | Potency [1] | activity (max response) [2] | Potency [2] | Potency [3]
CCN(CC)CCOC(=O)C(Cc1cccc2ccccc12)CC1CCCO1 (configuration not stated) | inactive | -10.7% |  | 
CCc1cccc2c3c([nH]c12)[C@@](CC)(CC(=O)O)OCC3 | 14.8 µM (active) | -21.1% |  | 
C=CC(=O)N1CCC[C@@H](n2nc(-c3ccc(Oc4ccccc4)cc3)c3c(N)ncnc32)C1 | 1.3 µM (active) and 1.18 µM (active) | 5.79% |  | 
CO[C@H]1/C=C/O[C@@]2(C)Oc3c(C)c(O)c4c(O)c(c(/C=N/N5CCN(C)CC5)c(O)c4c3C2=O)NC(=O)/C(C)=C\C=C\[C@H](C)[C@H](O)[C@@H](C)[C@@H](O)[C@@H](C)[C@H](OC(C)=O)[C@@H]1C | 18.6 µM (active) | -27.5% |  | 
COc1cc(/C=C/C(=O)O[C@H]2CC[C@]34C[C@]35CC[C@]3(C)[C@@H]([C@H](C)CCC=C(C)C)CC[C@@]3(C)[C@@H]5CC[C@H]4C2(C)C)ccc1O | 16.4 µM (active) |  | 14.6 µM (active) | 
Cc1[nH]nc(C(F)(F)F)c1Cc1sc2c(c1C(=O)N1C[C@](C)(O)CO1)c(=O)n(C)c(=O)n2C(C)C | inactive | 14.8% |  | 
COc1ccc(N(C)c2nc(C)nc3ccccc23)cc1 | 0.0042 µM (active) |  | 0.0112 µM (active) | 
CN[C@@H](C)C(=O)N[C@@H]1C(=O)N(Cc2c(C)ccc3ccccc23)c2ccc(C#N)cc2N(C(C)=O)[C@H]1C | 13.2 µM (active) | 3.96% |  | 
CCN(CC)CCSC(=O)C(c1ccccc1)c1ccccc1 | inactive | -19.1% |  | 
COc1cc(C=C2CCC/C(=C\c3ccc(O)c(OC)c3)C2=O)ccc1O | 3.35 µM (active) |  | 4.61 µM (active) | 
C=C1[C@H](OC(=O)/C=C(\C)CC)C[C@@H](C(C)C)[C@@H]2[C@H]([C@@H](C)OC(C)=O)C(=O)C[C@@H]12 | 13.2 µM (active) | 6.72% |  | 
C/C(=N\NC(=O)c1cccc(S(=O)(=O)N2CCOCC2)c1)c1cc(Cl)ccc1O | 0.742 µM (active) |  | 8.91 µM (active) | 
NC(=O)c1cc(F)cc2c1C(=O)N(C1CCN(C3CCC(F)(F)CC3)CC1)C2 | inactive | -0.81% |  | 
CC(=O)O/N=C1/C(c2c(O)[nH]c3cc(Br)ccc23)=Nc2ccccc21 | 0.209 µM (active) |  | 25.1 µM (active) | 
CC(Nc1ncnc2nc[nH]c12)c1cc2cccc(Cl)c2c(=O)n1-c1ccccc1 (configuration not stated) | 2.59 µM (active) | -2.7% |  | 
C=CCN1C[C@H](C(=O)N(CCCN(C)C)C(=O)NCC)CC2c3cccc4[nH]cc(c34)C[C@H]21 (some centres not stated) | 16.6 µM (active) | -6.18% |  | 
COc1ccnc2[nH]cc(C(=O)C(=O)N3CCN(C(=O)c4ccccc4)C[C@H]3C)c12 | inactive | 1.31% |  | 
O=C(O)C[C@H]1CCc2c1[nH]c1ccc(OCc3ccc(C4CCCC4)c(C(F)(F)F)c3)cc21 | 7.42 µM (active) | 5.55% |  | 
CCCCCCCCCCCCCC[N+](C)(C)C | 1.33 µM (active) |  | 4.61 µM (active) | 
CC[C@H](C)C(=O)O[C@H]1CCC=C2C=C[C@H](C)[C@H](CC[C@@H]3C[C@@H](O)CC(=O)O3)[C@H]21 | 4.68 µM (active) | -23.7% |  | 
COc1nc(N)nc2c1ncn2C1OC(CO)C(O)C1O (configuration not stated) | inactive | 12% |  | 

Structure (SMILES) | Potency [1] | activity (max response) [2] | Potency [2] | Potency [3]
COc1ccc([C@@H]2CC(=O)c3c(O)cc(O[C@@H]4O[C@H](CO[C@@H]5O[C@@H](C)[C@H](O)[C@@H](O)[C@H]5O)[C@@H](O)[C@H](O)[C@H]4O)cc3O2)cc1O | 8.33 µM (active) | 3.7% |  | 
CC(/C=C1\SC(=S)N(CC(=O)O)C1=O)=C\c1ccccc1 | inactive | 4.22% |  | inactive
O=C(NOCCO)c1cc(CN2OCCCC2=O)c(F)c(F)c1Nc1ccc(I)cc1F | 0.0651 µM (active) |  | 7.08 µM (active) | 25.1 µM (active)
NS(=O)(=O)c1cc2c(cc1Cl)CN(C1CCCCC1)C2=O | inactive | 0.796% |  | 
Cc1cccc(C)c1NC(=O)CN1CCCC1 | 5.96 µM (active) | 3.45% |  | inactive
CCOc1c(N2CCOCC2)cnn(C)c1=O | inactive | 6.29% |  | inactive
CCC1=C[C@@H]2CN(C1)Cc1c([nH]c3ccccc13)[C@@](C(=O)OC)(c1cc3c(cc1OC)N(C)[C@H]1[C@@](O)(C(=O)OC)[C@H](OC(C)=O)[C@]4(CC)C=CCN5CC[C@]31[C@@H]54)C2 | 7.5 nM (active) and 64.5 nM (active) | -91.8% | 0.143 µM (active) | 20.6 nM (active) and 2.54 µM (active)
CC[C@H](NC(=O)[C@H](CS(=O)(=O)CC1CC1)N[C@@H](c1ccc(F)cc1)C(F)(F)F)C(=O)C(=O)NC1CC1 | inactive | -11.3% |  | inactive
N#Cc1ccnc(N2C(=O)CC[C@H]2C(=O)N(c2cncc(F)c2)C(C(=O)NC2CC(F)(F)C2)c2ccccc2Cl)c1 (some centres not stated) | inactive | 6.42% |  | inactive
Nc1nc(Nc2ccc3c(c2)CC[C@@H](N2CCCC2)CC3)nn1-c1cc2c(nn1)-c1ccccc1CCC2 | 0.417 µM (active) |  | 14.1 µM (active) | 10 µM (active)
O=C(CCCl)NCCc1ccccc1 | inactive | -1.73% |  | inactive
CNC(=O)Cn1cc(-c2ccc3c(c2)C(F)CC32NC(=O)N(CC(=O)N(Cc3ccc(F)cc3)[C@@H](C)C(F)(F)F)C2=O)cn1 (some centres not stated) | 0.132 µM (active) | 8.67% |  | inactive
Cc1ccsc1/C=C/C1=NCCCN1C | inactive | -3.84% |  | inactive
CCOC(=O)[C@H](CCc1ccccc1)N[C@H]1CCc2ccccc2N(CC(=O)O)C1=O | 16.6 µM (active) | -3.37% |  | inactive
CCCCNC(=O)NS(=O)(=O)c1ccc(N)cc1 | 2.11 µM (active) | 0.545% |  | inactive
CNCCCOc1cc(F)c(-c2c(Cl)nc3ncnn3c2N[C@@H](C)C(F)(F)F)c(F)c1 | 0.0372 µM (active) |  | 0.0501 µM (active) | 0.112 µM (active)
Cc1ccc(N)cc1O | 9.69 µM (active) | 2.63% |  | 
Nc1ccc(O)cc1 | inactive | 0.149% |  | inactive
COc1ccc(/C=C/C(=O)Nc2ccccc2C(=O)O)cc1OC | inactive | -0.0143% |  | inactive
CO[C@@H]1[C@@H](O)[C@H](O)[C@@H](n2c3c(Cl)cccc3c3c4c(c5c6cccc(Cl)c6[nH]c5c32)C(=O)NC4=O)O[C@H]1CO | 0.742 µM (active) |  | 0.316 µM (active) | 5.62 µM (active)
C[C@@H](Nc1cc(F)cc(F)c1)c1cc(C(=O)N(C)C)cc2c(=O)cc(N3CCOCC3)oc12 | 2.31 µM (active) and 6.61 µM (active) | -10.8% |  | 

Structure (SMILES) | Potency [1] | activity (max response) [2] | Potency [2] | Potency [3]
NCC(=O)Nc1cncc(-c2nn3c(=O)cc(N4CCNCC4)nc3s2)c1 | inactive | -17.3% |  | inactive
CC[N+](CC)(CC(=O)Nc1c(C)cccc1C)Cc1ccccc1 | inactive | 1.59% |  | inactive
Cc1ccc(O)cc1 | inactive | 11.5% |  | inactive
CN(C)CCC[C@@]1(c2ccc(F)cc2)OCc2cc(C#N)ccc21 | 8.41 µM (active) | -9.39% |  | inactive
CC(C)(O)C1CCC(Nc2ccc3ncc(-c4cccc(C(F)(F)F)c4)n3n2)CC1 (configuration not stated) | 1.32 µM (active) | -17.2% |  | 4.47 µM (active)
CC(C)(Oc1ccc(CCNC(=O)c2ccc(Cl)cc2)cc1)C(=O)O | inactive | -0.538% |  | inactive
C[C@@H](O)[C@H](N)C(=O)O | inactive | 12.2% |  | inactive
CCCC1(CCC)CCC2(CCN(CCCN(CC)CC)C2)CC1 | 2.31 µM (active) |  | 3.55 µM (active) | 6.31 µM (active)
COc1ccc(C(=O)c2ccccc2O)c(O)c1 | 9.44 µM (active) | 11.3% |  | inactive
CC(C)(C)CC(C)(C)c1ccc(O)c(Cc2ccc(Cl)cc2Cl)c1 | 15 µM (active) |  | 16.4 µM (active) | 5.8 µM (active)
CN1CC[C@H](c2c(O)cc(O)c3c(=O)cc(-c4ccccc4Cl)oc23)[C@H](O)C1 | 0.299 µM (active) |  | 0.184 µM (active) | 0.103 µM (active)
C1=CC2C3C=CC(C3)C2C1 (configuration not stated) | inactive | 5.69% |  | inactive
O=C(NC[C@H](O)CN1CCc2ccccc2C1)c1ccnc(NC2CCC2)c1 | 6.61 µM (active) | -19.6% |  | inactive
Cc1cc(OI)c(C(C)C)cc1-c1cc(C(C)C)c(OI)cc1C | inactive | 11.4% |  | inactive
N/C(=N\N=C\c1ccc(Cl)cc1)N/N=C/c1ccc(Cl)cc1 | inactive | -4.76% |  | inactive
C/C=C(/C)C(=O)O[C@H]1C(C)=CC23C(=O)C(C=C(CO)[C@@H](O)[C@]12O)[C@H]1[C@@H](C[C@H]3C)C1(C)C (some centres not stated) | 0.0083 µM (active) | -8.96% |  | inactive
Cc1cc(-c2ccccc2)nnc1NCCN1CCOCC1 | inactive | -11% |  | inactive
Nc1ncnc(Nc2ccc(OCc3ccccc3)c(Cl)c2)c1/C=N/OCCN1CCOCC1 | 7.42 µM (active) |  | 17.8 µM (active) | 15.8 µM (active)
S=c1[nH]c2ccccc2s1 | 0.545 µM (active) | 3% |  | inactive
CN1Cc2c(N)cccc2C(c2ccccc2)C1 (configuration not stated) | inactive | -0.946% |  | inactive
